# In all, about 330,000 compounds went through this assay and about 590 (0.18%) were called active. For the sample, actives were picked, then their nearest neighbours and some compounds at random. A number with no mark means an inactive call.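 Rule for the calls: active = superoxide response under a set limit, about three screen SD below normal (cut at about 65% in these data); inactive = the rest.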
# Assay: reduction of superoxide in aged yeast, primary screen, HTS (AID 2690);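 note: yeast aged for seven days with compound at 30 °C before DHE staining; 100% = average MFI of all compound-treated wells on the plate with controls excluded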
# Conditions: S. cerevisiae aged cells, superoxide DHE fluorescence; at 10 µM; stronger effect = lower value
row,SMILES,superoxide response (% of plate mean)
1,Nc1nnn(CC(=O)N/N=C/c2ccccc2)n1,65% (active)
2,CCc1ccccc1NC(=O)CN(C)C(=O)c1cc(C2CC2)nn1-c1ccccc1,117%
3,COc1ccc(-c2nonc2NC(=O)c2oc3ccc(F)cc3c2C)cc1OC,80.1%
4,CCOc1c(N2CCCCC2)c(=O)c1=O,105%
5,O=[N+]([O-])c1ccc2nc(-c3ccccn3)[nH]c2c1,98.5%
6,Cc1ccc(NC(=O)CN2CCC3(O)CCCCC3C2c2ccc3c(c2)OCO3)c(C)c1 (stereo unspecified),95%
7,COc1ccc(/C(C)=N/Nc2cc(C(F)(F)F)ccc2Cl)c(OC)c1,87.7%
8,CCCC(C(=O)NCc1ccco1)N(C(=O)CNS(=O)(=O)c1ccccc1)C1CCCC1 (stereo unspecified),101%
9,CCC1(CC)C(=O)C2=C3C1[C@H](C(=O)OC)C=C(C(=O)OC)C[C@H]3[C@H]1C(=O)N(Cc3ccccc3)C(=O)[C@H]1[C@H]2C (stereo partly specified),107%
10,COc1cccc(N(Cc2nnc3n2CCCCC3)C(=O)Nc2ccccc2F)c1,107%
11,Nc1nnn(CC(=O)N/N=C/c2ccc(O)cc2)n1,92.6%
12,COc1cc(C(=O)NCc2ccc(-n3cccc3)cc2)cc(OC)c1OC,99.9%
13,NC(=S)Nc1c(Cl)cccc1Cl,46.6% (active)
14,Cc1csc2ncc(C(=O)N(Cc3ccccc3)c3ccccn3)c(=O)n12,92.8%
15,O=C(NCCCNC(=O)NC1CCCCC1)NC1CCCCC1,106%
16,COc1cccc(NC(=O)[C@H](Cc2c[nH]c3ccccc23)NC(=O)[C@@H]2Cc3ccccc3CN2)c1,113%
17,CSCCC(NS(=O)(=O)c1ccccc1F)C(=O)N1CC=C(c2ccccc2)CC1 (stereo unspecified),105%
18,CC(C)(C)C(=O)NC1CC2CCCC(C1)N2C(=O)Nc1ccccc1F (stereo unspecified),103%
19,CCN(CC)N=Nc1cccc(NC(C)=O)c1,96.8%
20,O=C(Nc1ccc(Br)cn1)c1ccc([N+](=O)[O-])cc1Cl,64.7% (active)
21,Cc1cccc(CN2CCC(CNC(=O)Nc3ccc(F)c(Cl)c3)CC2)c1,92.6%
22,CN(C)C1=NC[C@H](Cc2ccccc2)N1CCc1ccc(F)cc1,98.7%
23,O=C(Nc1c(Cl)cccc1Cl)C1CCC1,111%
24,C=CCNC(=S)/N=c1/ccccn1Cc1ccccc1,102%
25,Cc1ccc(C23CC4CC(CC(C(=O)NCC(=O)O)(C4)C2)C3)cc1,62.1% (active)
26,COc1ccc([N+](=O)[O-])cc1-c1nc2ccccc2nc1-c1ccccc1,99.1%

row,SMILES,superoxide response (% of plate mean)
1,C/C(=N\NS(=O)(=O)c1ccccc1)c1c(O)cc(C)oc1=O,102%
2,CC(C)(C)NC(=O)COc1ccc(CNc2ccc3[nH]c(=O)[nH]c3c2)cc1,60.8% (active)
3,COc1cc(-c2nnn(CC(=O)NCc3ccccc3)n2)cc(OC)c1OC,65.3% (active)
4,O=C(O)C1CCN(S(=O)(=O)N2CCOCC2)CC1,126%
5,Cc1cc2oc(C(=O)Nc3c(C)n(C)n(-c4ccccc4)c3=O)c(C)c2cc1Cl,43% (active)
6,Cc1cccc2[nH]c(CN(C)C(=O)C3CCC(=O)N(CCc4ccccc4)C3)nc12 (stereo unspecified),102%
7,CCCCCCn1cc(C(=O)O)c(=O)c2cc(F)c(N3CCCCC3)cc21,91.2%
8,CCOc1ccc(N2CC(C(=O)N/N=C/c3sccc3C)CC2=O)cc1 (stereo unspecified),100%
9,Cn1c(Nc2ccccc2)cc(=O)n(C)c1=O,33.4% (active)
10,COc1ccc(/C=C(/CC(=O)Nc2ccc(C)cc2)c2nc3ccccc3s2)cc1,97.7%
11,CCn1nccc1C(=O)Nc1ccc(S(=O)(=O)NC23CC4CC(CC(C4)C2)C3)cc1,114%
12,NC(=O)CSc1c[nH]c2ccccc12,97.2%
13,COc1ccc2[nH]c(=O)c(CNc3ccc(C)c(C)c3)cc2c1,96.3%
14,COc1ccc(CCNC(=O)c2ccccc2-c2ccccc2C(=O)O)cc1OC,57.2% (active)
15,O=C1CCCCC1C(=O)c1ccccc1 (stereo unspecified),88.5%
16,O=C(CSc1nnnn1C1CCCC1)Nc1ccc2c(c1)OCCO2,98.8%
17,Cc1ccc(C(=O)OCC(=O)NC(=O)Cc2ccccc2)c(O)c1,110%
18,CCCC1NC(=S)NC(C)=C1C(C)=O (stereo unspecified),92.8%
19,Cc1cc(CNC(=O)C2CCC(=O)N(CCc3ccc(Cl)cc3)C2)no1 (stereo unspecified),101%
20,O=C(O)c1ccccc1-c1ccccc1C(=O)NCCc1ccccc1,108%
21,O=C(NCC1CCN(Cc2ccccc2Cl)CC1)Nc1cccc(Cl)c1,103%
22,COc1cccc(NC(=S)NCCCN2CCOCC2)c1,96.1%
23,Cc1cc2oc(=O)cc(-c3ccccc3)c2c(C)c1-c1ccc(OC(F)(F)F)cc1,94.1%
24,CCOc1ccccc1NC(=O)C1CCCN(C(=O)Nc2ccccc2)C1 (stereo unspecified),92.4%
25,CCCC(NC(=O)c1ccco1)c1nc2ccccc2[nH]1 (stereo unspecified),103%

# — PubChem BioAssay AID2690 (NMMLSC, 2010)
